# Source: PubChem BioAssay (NCATS)
# Results filed as inconclusive are left out. Activity calls are given as the source filed them. Calls follow the shape of the full dose curve.
# Molecular target: Nucleoprotein (Lymphocytic choriomeningitis virus (strain Armstrong)) (UniProt P09992)
# Assay: qHTS for Inhibitors of the Functional Ribonucleoprotein Complex (vRNP) of Lymphocytic Choriomeningitis Arenaviruses (LCMV): LCMV Primary Screen - GLuc reporter signal (AID 1347086); also: nearly all actives have a fitted effect of over 70% in size
# Details: LCMV minigenome vRNP cell assay, Gaussia luciferase reporter; series mostly up to 57.5 µM; activity change, negative = inhibition: at the top concentration
# % is scaled to controls: 0 for no effect and ±100 for the full control effect.
# Chain of Nucleoprotein (Lymphocytic choriomeningitis virus (strain Armstrong)) (P09992 whole entry, looked up): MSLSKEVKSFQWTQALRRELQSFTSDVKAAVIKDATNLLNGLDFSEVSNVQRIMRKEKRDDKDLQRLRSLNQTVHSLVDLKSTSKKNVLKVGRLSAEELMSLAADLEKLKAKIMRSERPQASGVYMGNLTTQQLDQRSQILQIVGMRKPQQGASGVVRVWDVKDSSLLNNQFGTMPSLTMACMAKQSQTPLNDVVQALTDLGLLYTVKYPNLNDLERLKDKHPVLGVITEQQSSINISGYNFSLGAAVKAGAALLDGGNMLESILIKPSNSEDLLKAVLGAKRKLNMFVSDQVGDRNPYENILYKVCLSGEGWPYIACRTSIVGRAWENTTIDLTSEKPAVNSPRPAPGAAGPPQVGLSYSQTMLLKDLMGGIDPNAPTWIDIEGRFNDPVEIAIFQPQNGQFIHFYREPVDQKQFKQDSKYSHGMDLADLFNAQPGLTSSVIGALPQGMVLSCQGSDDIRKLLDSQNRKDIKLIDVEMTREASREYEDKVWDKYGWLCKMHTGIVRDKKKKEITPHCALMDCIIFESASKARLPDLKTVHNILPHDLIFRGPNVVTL
SMILES,"activity change, negative = inhibition",Potency
CCCOC(=O)c1ccc(N)cc1,20.6% (inactive),
CCOC(=O)C(C)(C)Oc1ccc(Cl)cc1,,inactive
O=C(O)CP(=O)(O)O,,inactive
CN1CCN(c2c(F)cc3c(=O)c(C(=O)O)cn(CCF)c3c2F)CC1,,inactive
Cc1nc(C2CCCCC2)c(-c2ccc(S(N)(=O)=O)c(F)c2)o1,-5.06% (inactive),
Oc1ccc(/C=C/c2cc(O)cc(O)c2)cc1,,inactive
CC(=O)N(CC(=O)N(C)C)c1ccccc1,-3.87% (inactive),
C[C@]12CCC(=O)C=C1[C@@H]1C[C@@H]1[C@H]1[C@@H]3[C@@H]4C[C@@H]4[C@@]4(CCC(=O)O4)[C@@]3(C)CC[C@@H]12,-1.19% (inactive),
O=C(O)CCCCCCNC1c2ccccc2CCc2ccccc21,7.2% (inactive),
O=C(O)Cn1c(C(=O)Nc2nc(-c3ccccc3Cl)cs2)cc2ccccc21,6.63% (inactive),
CCCCOc1ccc(C(=O)CCN2CCCCC2)cc1,-4.43% (inactive),
CC(N)C(=O)OC(C)(C)Cc1ccc(Cl)cc1 (centres undefined),,inactive
CC(Oc1c(Cl)cccc1Cl)C1=NCCN1 (centres undefined),-2.71% (inactive),
O=C(CCCN1CCC(O)(c2ccc(Br)cc2)CC1)c1ccc(F)cc1,0.0631% (inactive),
O=S(=O)(O)NC1CCCCC1,0.465% (inactive),
COc1cc2c(cc1OC)-c1cc(=Nc3c(C)cc(C)cc3C)n(C)c(=O)n1CC2,-28.6% (inactive),
CN1CC(=O)N2[C@H](c3ccc4c(c3)OCO4)c3[nH]c4ccccc4c3C[C@@H]2C1=O,29.6% (inactive),
C/C(=C(\CCOP(=O)(O)O)SC(=O)c1ccccc1)N(C=O)Cc1cnc(C)nc1N,-1.19% [at 5.82 µM] (inactive),
CCO[C@@H]1O[C@H](C(COCc2ccccc2)OCc2ccccc2)[C@H](OCc2ccccc2)[C@H]1O (some centres undefined),-1.92% (inactive),
Nc1ccc(C(=O)NCC(=O)O)cc1,0.319% (inactive),

SMILES,"activity change, negative = inhibition",Potency
CCCS(=O)c1ccc2nc(NC(=O)OC)[nH]c2c1 (centres undefined),-33.6% (inactive),
C[C@]12CCC(=O)C=C1CC[C@@H]1[C@@H]2CC[C@@]2(C)[C@H]1CC[C@]2(O)C(=O)CO,18.2% (inactive),
CC(C)(C)C(=O)C(Oc1ccc(Cl)cc1)n1ccnc1 (centres undefined),5.2% (inactive),
O=C(O)CCC(=O)c1ccc(-c2ccccc2)cc1,13.7% (inactive),
CCCCOc1cc(C(=O)OCCN(CC)CC)ccc1N,10.5% (inactive),
CCc1cccc2c3c([nH]c12)C(CC)(CC(=O)O)OCC3 (centres undefined),,inactive
CCCCCCCCCCCCCCNCCO,3.26% (inactive),
Cc1c(C)n(CCN(C)C)c2ccc(C(=O)OCCN(C)C)cc12,-30.1% (inactive),
CC(=O)OCC1=C(C(=O)O)N2C(=O)[C@@H](NC(=O)CSc3ccncc3)[C@H]2SC1,28% (inactive),
Oc1ccc(CCNCCCCCCNCCc2ccccc2)cc1O,6.6% (inactive),
CC(C)(C)c1ccc(C(O)CCCN2CCC(C(O)(c3ccccc3)c3ccccc3)CC2)cc1 (centres undefined),30.6% (inactive),
C=CCSCC1Nc2cc(Cl)c(S(N)(=O)=O)cc2S(=O)(=O)N1 (centres undefined),-0.194% (inactive),
CCN(CC)CCCN(c1ccccc1)C1Cc2ccccc2C1,,inactive
CC(O)Cn1cnc2c1c(=O)n(C)c(=O)n2C (centres undefined),-4.03% (inactive),
O=C1OC(OC(=O)c2cccnc2Nc2cccc(C(F)(F)F)c2)c2ccccc21 (centres undefined),-3.64% (inactive),
CCN(CC)CCOC(=O)C(Cc1cccc2ccccc12)CC1CCCO1 (centres undefined),6.89% (inactive),
OC[C@H]1O[C@@H](O[C@@H]2[C@@H](CO)O[C@](O)(CO)[C@H]2O)[C@H](O)[C@@H](O)[C@H]1O,-4.43% (inactive),
CC(C)C[C@@H]1[C@H](c2ccccc2)OC(=O)N1CCCN1CCCCCC1,-36% (inactive),
CNC(=O)CN(CCN(CCN(CC(=O)[O-])CC(=O)NC)CC(=O)[O-])CC(=O)[O-].O.[Gd+3],11.3% (inactive),
